Data from PubChem BioAssay (EPA / NIEHS).
Calls of active or inactive are those of the source. How the source made its calls: active means hit-call score of the fitted dose curve at least 0.9, where 1 is the maximum; inactive means score below 0.9.

Read-out: Cytochrome P450 (CYP1A1), CYP1A1 (gene 1543)
Experiment: LTEA_HepaRG_CYP1A1: Life Technologies and Expression Analysis (LTEA) Assay for Cytochrome P450 (CYP1A1) using HepaRG (AID 2283454)
Conditions: mRNA level, 48 h; actives raise or lower the signal
Method in brief: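 Using HepaRG cultures with 0.5% DMSO as vehicle, eight-concentration exposures (max 100 uM) lasted 48 h. Transcript levels were measured by TaqMan qRT-PCR and normalized to ACTB, GAPDH and POLR2A.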

AC50, active:
CC(C)=CCCC(C)=CC=O 63.9 µM
COc1cccc(-c2ccc(/C=C\CN3CCCCCC3)cc2Cl)c1 45.2 µM
COC(=O)CC(=O)OC 50 µM
Cc1c(-c2cccnc2)c2ccccc2n1CCCCC(=O)O 37.2 µM
CC[C@H](C)C(=O)O[C@H]1C[C@@H](C)C=C2C=C[C@H](C)[C@H](CC[C@@H]3C[C@@H](O)CC(=O)O3)[C@H]21 24.4 µM

outcome, inactive:
CC(=O)c1ccc2c(c1)[C@H](NC(=O)c1ccc(F)cc1)[C@@H](O)C(C)(C)O2

Read-out: CFLAR gene, CFLAR (gene 8837)
Experiment: LTEA_HepaRG_CFLAR: Life Technologies and Expression Analysis (LTEA) Assay for CFLAR gene using HepaRG (AID 2283455)
Conditions: mRNA level, 48 h; actives raise or lower the signal
Method in brief: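 HepaRG cells were plated for 48 h, switched to serum-free induction medium, then exposed in duplicate for 48 h to 8 concentrations (top 100 uM, half-log steps, 0.5% DMSO). CFLAR mRNA was measured by qRT-PCR, normalized to ACTB, GAPDH and POLR2A.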

outcome, inactive:
CC(C)=CCC/C(C)=C\CO
Oc1ccc2c(c1)-c1ccccc1C2
CCOCCOCCOCCO
On1ccccc1=S
CC[C@H]1OC(=O)[C@H](C)[C@@H](O[C@H]2C[C@@](C)(OC)[C@@H](O)[C@H](C)O2)[C@H](C)[C@@H](O[C@@H]2O[C@H](C)C[C@H](N(C)C)[C@H]2O)[C@](C)(O)C[C@@H](C)C(=O)[C@H](C)[C@@H](O)[C@]1(C)O
O=C1CCC(N2C(=O)c3ccccc3C2=O)C(=O)N1 (stereo unspecified)
CC(C)=CCCC(C)CCO (stereo unspecified)
Cc1ccc(S(=O)(=O)O)cc1C
CCCCCCCCCCCCc1ccccc1
O=C(O)CC(O)C(=O)O (stereo unspecified)
C=CCCCCCCCCC(=O)O
CCOCCO
CCNc1ccccc1
CCC(C)(C)C(=O)O[C@H]1C[C@@H](C)C=C2C=C[C@H](C)[C@H](CC[C@@H]3C[C@@H](O)CC(=O)O3)[C@H]21
CCCCC(CC)COC(=O)c1ccc(C(=O)OCC(CC)CCCC)cc1 (stereo unspecified)
CCN(C(=O)c1cc(C)cc(OC[C@H](C)Nc2ccncc2)c1)C(C)C
CC(C)=CCC/C(C)=C/CO
Cc1ccc(O)cc1
CN(C)c1ccc(N=NS(=O)(=O)O)cc1
COC(=O)c1ccccc1O
COC(=O)c1c(Cl)c(Cl)c(C(=O)OC)c(Cl)c1Cl
CC(C)=CCCC(C)=CC=O
CC(=O)c1ccc2c(c1)[C@H](NC(=O)c1ccc(F)cc1)[C@@H](O)C(C)(C)O2
COc1cccc(-c2ccc(/C=C\CN3CCCCCC3)cc2Cl)c1
COC(=O)CC(=O)OC
Cc1c(-c2cccnc2)c2ccccc2n1CCCCC(=O)O
NC(=O)NO
CC[C@H](C)C(=O)O[C@H]1C[C@@H](C)C=C2C=C[C@H](C)[C@H](CC[C@@H]3C[C@@H](O)CC(=O)O3)[C@H]21

AC50, active:
CCc1cc(SCc2sc(-c3ccc(C(F)(F)F)cc3)nc2CN2CCN(c3ccc(OC)cc3)CC2)ccc1OCC(=O)O 92.2 µM
Cc1[nH]cnc1C[C@H]1CCc2c(C)c3ccccc3n2C1=O 79.9 µM
